Compound activity: PubChem, National Center for Advancing Translational Sciences (NCATS)
Only some compounds are listed: those with a hit (about 2.9% of all), similar ones and a draw of the others.
LDHA block: LDHA (human) enzyme inhibition. activity change, % (values are at about 110 or 230 µM). purified LDHA, NADH/diaphorase-resazurin fluorescence; stronger effect = lower value. AID 1347041. P00338. 0.15% of 480,000 active; in the data active = activity change below about -30%; inconclusive = mostly about -25% to -30%;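 note: plate controls were DMSO wells for no effect and wells without enzyme for full effect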
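Enzyme activity of human lactate dehydrogenase 5 (2 nM; 0.06 mM NADH, 0.2 mM pyruvate, 5 min, RT) is measured via a resazurin/diaphorase fluorescence readout of residual NADH.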
GLP1R cytotox: cytotoxic in the GLP-1 receptor inverse agonist counter-screen | HEK293 cAMP-luciferase reporter cells, luminescence, 24 h | Potency, µM (highest dose often 38.3 µM), for inactives: at the top dose activity change, negative = inhibition, usual class: inhibitors | 0.13% of 410,000 active | AID 624418;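 note: loss of luciferase light is scored as toxicity; potency is the fitted concentration of half-maximal effect; % is set by controls: 0 for no effect and ±100 for the full control effect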
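Compound-treated cells are incubated 24 hr at 37 deg C under 5% CO2 after a 12 hour attachment period, then luciferase detection reagent is added and luminescence is measured following 12 min at room temperature; lowered signal indicates toxicity.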
p53 reactivation: re-activators of mutant p53; H1299 p53-A138V BP100-luciferase reporter, luminescence, 24 h; 0.063% of 320,000 active; Potency, µM (highest dose often 92.2 µM), for the others: at the top dose activity change, positive = activation, most hits filed as activators; note: potency is the fitted concentration of half-maximal effect; % of control where 0% means no effect; nearly all actives have a fitted effect of over 45% in size
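p53-null H1299 cells stably carrying temperature-sensitive p53-A138V and a BP100-luciferase reporter were pinned with compounds (4-point, 1:5 series) and held 24 hrs at 37 deg C. Luminescence was read 10 min after detection reagent.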
ClpP mod: qHTS Assay for Activators of ClpP; 1.9% of 340,000 active; AID 651965, 2013; Potency, µM (top dose mostly 57.5 µM), inactives show at the highest dose activity change, negative = active; purified B. subtilis ClpP, FRET peptide cleavage, 20 min; active = well fitted falling curve with a large enough effect; inconclusive = small, poorly fitted or top-dose-only effect; inactive = no such curve, though single readings can be large or run the other way; note: potency is the fitted concentration of half-maximal effect; the source files actives as falling curves though it sought activators and does not explain the sign; nearly all actives have a fitted effect of over 65% in size
Target sequence (P80244 whole entry, looked up): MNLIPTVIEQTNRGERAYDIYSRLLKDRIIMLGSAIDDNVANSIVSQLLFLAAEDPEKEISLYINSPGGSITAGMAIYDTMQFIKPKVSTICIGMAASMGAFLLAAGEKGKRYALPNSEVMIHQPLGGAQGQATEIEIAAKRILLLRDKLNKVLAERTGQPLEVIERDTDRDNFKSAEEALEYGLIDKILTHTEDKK
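FRET quenching reversal measured ClpP activation: 10 microg/mL B. subtilis ClpP at pH 8 with the FRET-FV decapeptide, read at 430 nm after 320 nm excitation. The 20-min minus 0-min signal was scaled between DMSO/no-enzyme wells and ADEP (5.8 microM final).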
GLP-1R agonist: agonists of human GLP-1 receptor | HEK293 GLP-1R CRE-luciferase, luminescence, 4-6 h; cells express a hypersensitive GLP-1R form | P43220 | Potency, µM (titrated, usually from 45.6 µM), without a hit: top-dose activation, usual class: activators | 0.007% of 380,000 active | AID 624172; note: potency is the fitted concentration of half-maximal effect; % of control where 0% means no effect
Target sequence (P43220 whole entry, looked up): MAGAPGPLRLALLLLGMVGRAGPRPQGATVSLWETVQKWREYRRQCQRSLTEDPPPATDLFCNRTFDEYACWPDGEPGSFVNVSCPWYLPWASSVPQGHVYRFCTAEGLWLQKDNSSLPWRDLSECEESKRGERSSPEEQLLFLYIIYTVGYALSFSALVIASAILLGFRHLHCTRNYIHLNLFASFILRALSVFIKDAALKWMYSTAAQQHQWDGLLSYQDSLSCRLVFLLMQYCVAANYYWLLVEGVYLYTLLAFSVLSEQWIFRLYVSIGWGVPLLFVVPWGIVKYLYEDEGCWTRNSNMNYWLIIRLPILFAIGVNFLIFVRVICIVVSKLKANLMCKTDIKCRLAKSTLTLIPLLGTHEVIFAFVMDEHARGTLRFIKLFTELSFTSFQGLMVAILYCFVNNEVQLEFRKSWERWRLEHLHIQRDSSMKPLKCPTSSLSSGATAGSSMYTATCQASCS
GLP-1R inv ag: GLP-1 receptor (human) inverse agonism. Potency, µM (highest dose often 38.3 µM), without a hit: at the top dose activity change, negative = inhibition, actives largely listed as inhibitors. P43220. 1.6% of 410,000 active. HEK293 GLP-1R CRE-luciferase, luminescence, 24 h; GLP-1R form is constitutively active. AID 624417; note: potency is the fitted concentration of half-maximal effect; % is set by controls: 0 for no effect and ±100 for the full control effect; nearly all actives have a fitted effect of over 55% in size
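qHTS in 1536-well format: reporter HEK293 cells expressing constitutive GLP-1R activity in DMEM + 10% Nu serum, 24 hr with compounds at 37 deg C, luminescence read after 12 min with detection reagent.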
Active calls of the source: *; ? = inconclusive; / = no result shown. Unless noted, calls come from the whole dose curve; as a rule, active = well fitted curve in the direction sought with a large enough effect; inconclusive = small, poorly fitted or top-dose-only effect, or another doubt; inactive = no such curve, though single readings can be large; an effect the other way counts as inactive or inconclusive.

SMILES	LDHA block	GLP1R cytotox	p53 reactivation	ClpP mod	GLP-1R agonist	GLP-1R inv ag
COC(=O)C1(C(F)(F)F)N=C(N(C)C)OC(N(C)C)=N1	-3	-2%	-2%	0%	-9%	1%
O=C(Nc1ccc(F)cc1)c1sccc1SCc1cccc(C(F)(F)F)c1	4	3%	0%	-16%	1%	0%
COc1cc(CN2CCN(Cc3ccc(SC)cc3)CC2)cc(OC)c1O	1	-2%	5%	/	26%	?
CC(C)Cn1cc(C(=O)N2CCN(c3cccc(Cl)c3)CC2)c2c3ccccc3n(C)c2c1=O	7	-17%	/	4%	/	10µM*
c1ccc(CN2CCC(Nc3nc(-c4cccs4)nc4ccccc34)CC2)cc1	-3	?	1%	?	-4%	7.1µM*
O=[N+]([O-])c1ccc(-c2cnc(SCc3ccccc3Cl)[nH]2)cc1	-6	-7%	?	-4%	-7%	10µM*
Cc1cc(N/N=C/c2cccc(Cl)c2)nc(NCc2ccccc2)n1	-3	?	9%	-6%	1%	11µM*
C[N+]1(C2CCC3CCC2C3O)CCCC1 (centres undefined)	-8	6%	-9%	-3%	-6%	0%
CCCOc1ncnc2c1[nH]c1ccccc12	-8	-1%	?	14µM*	23%	45%
COCc1ccc(C(=O)N2CCCC(N(C)Cc3ccccc3)C2)s1 (centres undefined)	-7	3%	8%	-2%	-7%	-25%
COc1cccc(CN2CCC(C(=O)N3CCN(Cc4ccc5c(c4)OCO5)CC3)CC2)c1OC	-13	7%	9%	18µM*	-3%	-31%
COc1cccc(NC(=O)C(NCC2CCCCC2)c2ccccc2)c1 (centres undefined)	?	-7%	-2%	-3%	8%	10µM*
CCOc1ccccc1/C=C(\C(=O)O)c1ccc(S(=O)(=O)N2CCCCC2)s1	3	-5%	2%	-18%	-1%	-16%
CCOC(=O)c1c(-c2ccc(-c3ccccc3)cc2)csc1NC(=O)CNCCN(C)C	1	-6%	-14%	/	0%	10µM*
CN(C(=O)C=Cc1ccccc1)c1ccccc1	-3	5%	/	/	26%	-22%
Cc1ccc(C2=NN(CCC(=O)NCc3ccc4c(c3)OCO4)C(=O)CC2)cc1	-4	-10%	-7%	7.9µM*	0%	2%
Cn1c(-c2ccccc2)cc2c3no[n+]([O-])c3ccc21	-2	-6%	7.1µM*	3%	7%	-87%
CC(NC(=O)C1=CC=CN2CCS(=O)(=O)N=C12)c1ccc(Cl)c(Cl)c1 (centres undefined)	-1	-1%	-9%	/	19%	0%
CSc1ccc(/C=N/NC(=O)c2ccc(C)c(C)c2)cc1	-48*	-32%	?	?	4%	?
Cc1c(CC(=O)NCCCC(=O)O)c(=O)oc2cc3occ(-c4ccccc4)c3cc12	-5	10%	11%	/	14%	5%
O=C(NCC(c1ccco1)N1CCc2ccccc2C1)c1ccc(Br)cc1 (centres undefined)	-3	-5%	3%	25µM*	-8%	?
Nc1ccc(-c2nnc(-c3ccc(N)cc3)o2)cc1	-4	-10%	20%	3%	5%	68%
COCCCC1CCN(Cc2nc(Cc3ccccc3Cl)no2)CC1	1	-4%	1%	/	18%	?
CC(=O)c1ccc(NC(=O)CCc2c(C)nc3c(c(C)nn3-c3ccc(C)cc3)c2C)cc1	-9	3%	/	14µM*	/	8%
COc1ccc(C(=O)N/N=C/c2cccc3cccnc23)cc1	0	-18%	6%	1%	-25%	?
SMILES	LDHA block	GLP1R cytotox	p53 reactivation	ClpP mod	GLP-1R agonist	GLP-1R inv ag
Cc1ccc(NC(=O)COC(=O)CNC(=O)C2CCCCC2)cc1S(=O)(=O)N(C)C	-19	1%	6%	/	7%	0%
COCC(=O)Nc1cc(C(=O)NCCc2ccccc2)ccc1Cl	2	-11%	?	2%	10%	0%
Cc1nn(Cc2cccc(F)c2)c(C)c1NC(=O)Nc1ccc2c(c1)OCO2	-1	/	/	/	/	/
COCCNC(=S)N/N=C(\C)c1cccc(OC)c1	-12	?	-1%	/	6%	4µM*
CCN(CC)c1nc(OCCNC(=O)Nc2ccccc2)nc(N(CC)CC)n1	0	?	-7%	-2%	-2%	5µM*
Cc1cc(Cl)c(S(=O)(=O)Nc2ccc(Cl)cn2)cc1OCC(N)=O	-1	-8%	3%	2%	-5%	1%
COc1ccc(-c2oc3ccc(-c4cc(OC)c(OC)c(OC)c4)cc3c2-c2ccc(OC)cc2)cc1	0	-10%	/	4%	8%	3%
O=C(/C=C/c1ccc(S(=O)(=O)N2CCOCC2)cc1)NCc1ccc(Cl)cc1	4	-1%	-8%	0%	12%	3.5µM*
CCOC(=O)c1cc2c(=O)n3ccccc3nc2n(Cc2ccco2)c1=NC(=O)c1ccc(C)c(C)c1	9	184%	/	4%	/	15%
CC(NC(=O)C1CCCC1)C1CC2CCC1C2 (centres undefined)	1	-10%	2%	28µM*	-6%	-24%
CCOC(=O)C1=CN(Cc2ccco2)S(=O)(=O)N(C)C1c1ccc2ccccc2c1 (centres undefined)	3	-11%	-2%	1%	2%	10µM*
COc1ccc(OCC(=O)N2c3ccc(C)cc3C3CN(C)CCC32)cc1 (centres undefined)	-1	11%	-3%	/	7%	-22%
CCN(c1ccc(NS(=O)(=O)c2cc(Cl)ccc2Cl)cc1)C(C)C	5	10%	-8%	-2%	-1%	11µM*
CCC(O)(CC)C(=O)N(Nc1ccc(C)cc1)c1ccc(C)cc1	-3	-1%	5%	-1%	8%	8.9µM*
CCOC(=O)CCCSc1nnc(CCCCCN2C(=O)c3cccc4cccc(c34)C2=O)o1	-5	6%	-28%	28µM*	6%	11%
COc1ccccc1S(=O)(=O)Cc1ccc(C(=O)NC2CCCCCC2)o1	-1	0%	1%	-1%	0%	4%
CCc1nc(-c2cc3ccc(C)cc3[nH]c2=O)no1	-4	-8%	16%	14µM*	-6%	0%
CCS(=O)(=O)Nc1c(C(=O)OC)[nH]c2ccccc12	-1	0%	3%	-28%	17%	8%
CCOc1ccc(C2c3c(-c4ccc(C)cc4)n[nH]c3C(=O)N2c2ccc(Cl)cc2)cc1 (centres undefined)	-1	?	/	-2%	-9%	10µM*
